TDP1 cell CPT: growth inhibition of DT40 Tdp1-/-;hTDP1 cells with camptothecin (screen for TDP1 inhibitors); Potency, µM (titrated, usually from 46.2 µM), most hits filed as inhibitors; AID 686979; chicken DT40 Tdp1-/-;hTDP1 cells + 20 nM CPT, ATP luminescence, 48 h; 420,000 tested, 12% active; also: nearly all actives have a fitted effect of over 55% in size
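Chicken DT40 Tdp1-/- cells complemented with human TDP1, 400 cells/well, exposed to compounds plus 20 nM camptothecin for at least 48 h at 37 C; viability read as ATP content by CellTiter-Glo luminescence.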
DT40 TDP1 no CPT: qHTS for Inhibitors of human tyrosyl-DNA phosphodiesterase 1 (TDP1): qHTS in cells in absence of CPT; Potency, µM (doses to about 46.2 µM), usual class: inhibitors; AID 686978, 2013; DT40 Tdp1-/- hTDP1 cells, no CPT, ATP luminescence, 48 h; 420,000 tested, 15% active; also: nearly all actives have a fitted effect of over 55% in size
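Growth kinetics read by CellTiter-Glo luminescence after ≥48 hr at 37 °C. Cells: DT40 Tdp1-/- stably carrying human TDP1, 400 per well, compound exposure in the absence of CPT (DMSO vehicle).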
IL-1B inflam inh: inflammasome signaling inhibition, IL-1 beta readout; THP-1 LPS/ATP IL-1B secretion, AlphaLISA, 16 h; active compounds read low; activity change, % at 57.5 µM; 360,000 tested, 4.7% active; in the data active = activity change below about -50%; inconclusive = mostly about -30% to -49%
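THP-1 cells pretreated 1 hr with compounds (up to 57.5 uM final), then stimulated with LPS (250 ng/mL final) plus ATP (1.25 mM final); secreted IL-1B measured by AlphaLISA after 16 hr, decreased signal indicating inhibition.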
SW480 rereplic: induces DNA re-replication in SW480 colon adenocarcinoma cells. SW480 DNA re-replication, Hoechst DNA content imaging, 48 h. Potency, µM (top dose mostly 46.1 µM), most hits filed as activators. 340,000 tested, 1.8% active. AID 624297; also: nearly all actives have a fitted effect of over 55% in size
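First, 250 cells per well were seeded. Next, compound or vehicle (23 nL) was pinned in, plates sat 48 hr at 37 C. Finally Hoechst was added for 40 min before fluorescence scanning.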
MCF10A rerep: DNA re-replication induction in MCF 10a cells | MCF 10A DNA re-replication, Hoechst nuclear intensity, 48 h | AID 624296 | 350,000 tested, 2.9% active | Potency, µM (doses to about 46.1 µM), actives largely listed as activators; also: nearly all actives have a fitted effect of over 50% in size
Chronic BCR inh: blocks chronic active B-cell receptor signaling; Potency, µM (highest dose often 46.1 µM), usual class: inhibitors; 340,000 tested, 0.05% active; ABC-DLBCL IkBa-CBG/CBR reporter, luminescence ratio, 4 h; AID 493014; active = well fitted inhibition curve with a large enough effect in the signal ratio, with a control signal flat, not every such curve was filed as active; inconclusive = small, poorly fitted or top-dose-only effect, or effect the other way, or a change in a side signal; the % refers to the signal ratio
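Doxycycline induced both beetle luciferases in TMD8 lymphoma cells; IKK-driven degradation limits the IkappaBalpha-fused green signal, while red luminescence normalises for cell number and nonspecific effects. Compounds tested up to 46 uM, 4 hrs.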
Hits are given with their value; . = inactive; ? = inconclusive; / = not tested or not shown; ! = repeats disagree; [ ] = another dose, or the depositor's remark. An excerpt weighted towards active compounds, which were near 19% of everything screened. Unless noted, calls follow the shape of the dose curve; as a rule, active = well fitted curve in the direction sought with a large enough effect; inconclusive = small, poorly fitted or top-dose-only effect, or another doubt; inactive = no such curve, though single readings can be large; an effect the other way counts as inactive or inconclusive.

SMILES	TDP1 cell CPT	DT40 TDP1 no CPT	IL-1B inflam inh	SW480 rereplic	MCF10A rerep	Chronic BCR inh
COc1ccc(/C=N/N(CCC(=O)NC(C)(C)C)C2=NS(=O)(=O)c3ccccc32)cc1	20.6µM	20.6µM	.	.	.	.
CCOC(=O)c1sc(NC(=O)CN2C(=O)NC3(CCC(C)CC3)C2=O)c(C(=O)OCC)c1C (centres undefined)	.	.	.	.	.	.
O=C(O)Cc1coc2cc3c(cc12)CCC3	.	.	.	.	.	.
Cc1cc(C)c(Nc2nn3c(=O)c4cc5c(cc4nc3s2)OCO5)c(C)c1	.	.	/	/	/	/
COc1ccc(C2=C(C)C(=NCCCN3CCN(c4cc(Cl)ccc4C)CC3)NS2(=O)=O)cc1	6.5µM	8.2µM	/	/	/	/
N#CCCN(C(=O)c1ccc2c(=O)n3c(nc2c1)CCCCC3)c1ccccc1	?	.	.	.	.	.
O=C(NCCN1CCOCC1)c1cnn(-c2nccc(-c3cc4ccccc4o3)n2)c1C1CC1	18µM	?	/	/	/	/
CC1C(=O)N(Cc2cn(Cc3ccco3)nn2)CCS(=O)(=O)N1Cc1ccc(-c2ccccc2)cc1 (centres undefined)	?	18µM	.	/	/	/
Cc1ccc(NC(=O)N2CCCC(c3nc(-c4ccc(F)cc4)no3)C2)cc1 (centres undefined)	23.1µM	?	.	.	.	.
C[C@]12CCC(=O)C[C@@H]1CC[C@@H]1[C@@H]2CC[C@]2(C)[C@@H](C(=O)COC(=O)CCC(=O)O)CC[C@@H]12	?	?	.	.	.	.
O=C(Nc1ccc(F)cc1F)c1noc2c1CCc1ccccc1-2	.	.	/	/	/	/
COCCN(C(=O)CSc1n[nH]c(-c2ccccc2)n1)c1c(N)n(CC(C)C)c(=O)[nH]c1=O	.	.	.	.	.	.
NC(=O)C1CCCNC1 (centres undefined)	.	.	-56.8	.	.	.
CCOc1ccc(N2C(=O)CC(Sc3n[nH]c(-c4ccccc4)n3)C2=O)cc1 (centres undefined)	7.3µM	7.3µM	.	.	.	.
COc1ccc(-c2cn3nc(SCC(=O)Nc4cc(C)cc(C)c4)ccc3n2)cc1	?	20.6µM	/	/	/	/
Nc1nc2c(ncn2[C@@H]2O[C@H](CNS(=O)(=O)C3CC3)[C@@H](O)[C@H]2O)c(=O)[nH]1	.	.	.	/	/	/
COc1ccc2c(c1)CCc1c-2nc2ccccc2c1N1CCOCC1	1.6µM	2.1µM	?	?	16µM	.
Cc1ccc(C)c(C(=O)Cn2ncc(Cl)c(Cl)c2=O)c1	5.8µM	3.3µM	-104	?	4.6µM	?
COc1ccc(NC(=O)CCCNC(=O)Cn2cnc3sc4c(c3c2=O)CCCC4)c(OC)c1	.	.	.	.	.	.
CCOc1ccc(-c2nnc(-c3ccccc3)o2)cc1	.	?	?	.	?	?
CCOc1ccc(-c2nnc(-c3ccncc3)o2)cc1	20.6µM	?	.	.	.	.
C[C@@H]1CN([C@@H](C)CO)C(=O)c2cc(Br)cnc2O[C@H]1CN(C)S(=O)(=O)c1ccccc1	.	.	.	/	/	/
CCc1nc2ccc(C(=O)NCCOc3ccc(OC)cc3)cn2c1N(CC)Cc1ccc(OC)c(OC)c1	21µM	21µM	?	/	/	/
CCN(CC)S(=O)(=O)c1ccc(N/N=C(\C)c2ccncc2)c([N+](=O)[O-])c1	.	?	.	.	?	.
CC(=O)c1ccc(OCC(=O)N2CCCCC2)cc1	.	.	/	/	/	/
Cc1cccc(C(C(=O)NC2CCCC2)N(C(=O)c2csnn2)C2CCCC2)c1 (centres undefined)	?	.	.	.	.	.
Cc1cc(-c2ccccc2)nc(N/N=C/c2ccc(N(C)C)cc2)n1	?	15µM	.	.	?	/
